FAS TE block = inhibitors of human fatty acid synthase thioesterase domain; P49327; recombinant FAS-TE, OMFH fluorogenic substrate, fluorescence endpoint; inhibition, % at 15 µM; 360,000 compounds, 0.67% hits;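 active = compounds whose normalised, plate-corrected inhibition of enzyme fluorescence in the single-dose primary screen is 50% or more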;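 note: 0% = DMSO with enzyme and 100% = substrate without enzyme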
Myeloid diff MLP = myeloid differentiation induction; AID 624256; 360,000 compounds, 1% hits; ER-HoxA9 myeloid progenitors, lysozyme-GFP differentiation, flow cytometry; calls only at 10 µM;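 active = normalized GFP-positive differentiation at or above the plate's own cutoff, the solvent-only control mean plus 3 SD; inconclusive = no clear call, values can overlap the other calls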;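 note: cells exposed to compound for four days before flow analysis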
MPTP inh = permeability transition pore inhibition; inhibition, % at 10 µM; 360,000 compounds, 1.4% hits; isolated mouse mitochondria, Ca2+ swelling absorbance, 30 min;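 active = inhibition of 50% or more, scaled per plate between neutral and stimulator controls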;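 note: 0% = DMSO wells given calcium and 100% = 1 mM EGTA wells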
rCAG binder = binds r(CAG) RNA repeats. 370,000 compounds, 1.3% hits. inhibition, % at 3 µM. r(CAG) RNA repeat, TO-PRO-1 dye displacement fluorescence;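 active = inhibition above the plate cutoff, the mean of all test compounds on that plate plus 3 SD, cut at about 35% in these data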;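 note: 0% = DMSO alone and 100% = 100 µM mitoxantrone as full dye displacement; higher means more dye released from RNA so lower well fluorescence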
NR3A LBD binder = modulators (binders) of human NR3A ligand-binding domain; NR3A LBD differential scanning fluorimetry, Tm shift; 0% = protein alone, 100% = glycine-bound protein; Tm shift relative to glycine control, % at 25 µM; 340,000 compounds, 2.5% hits; AID 1259313;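 active = melting temperature shift of at least 10% of the positive control shift, at one fixed dose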
rCAG binder conf = r(CAG) RNA repeat binding, confirmation; shares compounds with rCAG binder; TO-PRO-1 dye displacement fluorescence; inhibition, % at 3 µM; 4,300 compounds, 70% hits;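 active = inhibition above a per-plate cutoff, the mean inhibition of sample wells plus 3 SD, cut at about 35% in these data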;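 note: loss of TO-PRO-1 fluorescence as compound displaces dye from 1x1 AA loop RNA; 0% = DMSO only wells and 100% = 100 µM mitoxantrone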
DNA CAG counter = counter-screen for rCAG RNA binders: DNA CAG dye complex inhibitors. shares compounds with rCAG binder. d(CAG) DNA oligo TO-PRO-1 dye displacement, fluorescence. inhibition, % at 3 µM. 4,300 compounds, 94% hits. AID 652068;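 active = inhibition above its plate's cutoff, the mean test-well inhibition plus 3 SD, cut at about 4.8% in these data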;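 note: 0% = DNA dye mix with DMSO and 100% = 100 µM mitoxantrone; hits displace the dye from DNA and so lower well fluorescence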
Numbers without * were called inactive. The list is not random: actives were taken first. Their share in the collection is about 5.7%.

Screening COCC(=O)Nc1cc([N+](=O)[O-])ccc1OC returned FAS TE block -12.0, Myeloid diff MLP inactive, MPTP inh 2.2, rCAG binder 0.5 and NR3A LBD binder -0.3.
Screening O=C(NC(=S)Nc1ccc(S(=O)(=O)Nc2nccs2)cc1)c1ccc(F)c(F)c1 returned FAS TE block -8.8, Myeloid diff MLP inactive, MPTP inh -2.4, rCAG binder 62.5*, NR3A LBD binder -5.7, rCAG binder conf 40.1* and DNA CAG counter 12.3*.
Screening O=C(Cn1cc(COc2ccc(-n3cccc3)cc2)nn1)NS(=O)(=O)c1ccccc1C(F)(F)F returned FAS TE block -4.8, Myeloid diff MLP inactive, MPTP inh -1.8, rCAG binder 64.0*, rCAG binder conf 65.4* and DNA CAG counter 18.2*.
`COc1cccc(C2C(C(=O)c3cc4ccccc4o3)=C(O)C(=O)N2c2cc(C)on2)c1OC` (configuration not stated) gave FAS TE block -4.2, Myeloid diff MLP inactive, MPTP inh -0.8, rCAG binder 50.7*, NR3A LBD binder -0.8, rCAG binder conf 44.5* and DNA CAG counter 11.6*.
Cc1nc2c(sc(=S)n2Cc2ccco2)c(=O)n1CC(=O)Nc1cc(F)ccc1F was read as FAS TE block 16.7, Myeloid diff MLP inactive, MPTP inh 1.5, rCAG binder 13.4 and NR3A LBD binder 6.1.
For O=C(Nc1cccc(S(=O)(=O)NC2=NCCCCC2)c1)c1cc(-c2ccccc2)nc2ccccc12 the results were FAS TE block 36.6, Myeloid diff MLP inactive, MPTP inh 0.2, rCAG binder 4.9 and NR3A LBD binder -0.5.
Screening Cc1c(C(=O)N(C)C2CC(C)(C)NC(C)(C)C2)oc2c(F)cccc12 returned FAS TE block -4.4, Myeloid diff MLP inactive, MPTP inh 0.9, rCAG binder 2.9 and NR3A LBD binder 0.4.
For NC(=O)c1nsc(C(=O)N(CCc2ccccc2)C(C(=O)NC2CCCC2)c2ccco2)c1N (configuration not stated) the results were FAS TE block 18.9, Myeloid diff MLP inactive, MPTP inh 1.6, rCAG binder -0.7 and NR3A LBD binder -2.5.
For Cc1ccc(S(=O)(=O)NC(=O)C2(C)CCN2C(=O)C2(c3ccc(Cl)cc3)CC2)cc1 (configuration not stated) the results were FAS TE block -6.0, Myeloid diff MLP inactive, MPTP inh 0.1, rCAG binder 57.1*, rCAG binder conf 28.8 and DNA CAG counter 5.7*.
CCc1nnc(NC(=O)c2cccc(S(=O)(=O)N(C)c3ccccc3)c2)s1 was read as FAS TE block -6.5, Myeloid diff MLP inactive, MPTP inh 3.1, rCAG binder 3.6 and NR3A LBD binder -2.2.
O=C(CCN1C(=O)/C(=C/c2cccs2)SC1=S)Nc1cccc(C(=O)O)c1 was read as FAS TE block -8.2, Myeloid diff MLP inactive, MPTP inh 0.6, rCAG binder 59.6*, NR3A LBD binder -9.7, rCAG binder conf 51.7* and DNA CAG counter 18.1*.
CC[n+]1c(/C=C/Nc2ccccc2)sc2ccccc21 was read as FAS TE block -13.4, Myeloid diff MLP inactive, MPTP inh 0.9, rCAG binder 4.0 and NR3A LBD binder 0.7.
For COc1ccc(S(=O)(=O)N(CCCN2CCOCC2)Cc2cccc(OC)c2OC)cc1 the results were FAS TE block -6.2, Myeloid diff MLP inactive, MPTP inh -7.1, rCAG binder -2.5 and NR3A LBD binder 2.2.
Cc1ccc(S(=O)(=O)N2[C@@H](c3cccc(Cl)c3)C(C(=O)O)=CC[C@H]2c2ccc3c(c2)OCO3)cc1 was read as FAS TE block -0.2, Myeloid diff MLP inactive, MPTP inh -2.2, rCAG binder 67.1*, NR3A LBD binder 0.9, rCAG binder conf 69.3* and DNA CAG counter 31.1*.
Screening CCCCc1ccc(CC(=O)Nc2cc(S(=O)(=O)N3CCOCC3)ccc2O)cc1 returned FAS TE block 16.5, Myeloid diff MLP inactive, MPTP inh 24.9, rCAG binder 47.7*, NR3A LBD binder 2.6, rCAG binder conf 51.3* and DNA CAG counter 16.1*.
Screening CCCCCCCC/C=C\CCCCCCCC(=O)NCCc1ccc(O)c(O)c1 returned FAS TE block -7.1, Myeloid diff MLP inactive, MPTP inh 6.2, rCAG binder 47.3*, NR3A LBD binder -0.8, rCAG binder conf 20.7 and DNA CAG counter 7.2*.
N=c1c(S(=O)(=O)c2ccc(Cl)cc2)cc2c(=O)n3ccccc3nc2n1Cc1ccco1 was read as FAS TE block 33.0, Myeloid diff MLP inactive, MPTP inh 0.5, rCAG binder 36.2*, NR3A LBD binder -0.2, rCAG binder conf 55.6* and DNA CAG counter 25.1*.
For Nc1cccc(C(=O)N/N=C/c2ccsc2)c1 the results were FAS TE block -5.2, Myeloid diff MLP inactive, MPTP inh 0.7, rCAG binder 0.2 and NR3A LBD binder -2.7.
O=C(NN=Cc1ccc(O)cc1O)c1ccccc1NS(=O)(=O)c1cccs1 was read as FAS TE block 20.3, Myeloid diff MLP inactive, MPTP inh 4.7, rCAG binder 43.4*, NR3A LBD binder 5.3, rCAG binder conf 41.1* and DNA CAG counter 13.8*.
`O=S(=O)(Nc1nc2ccc(S(=O)(=O)N3CCCCC3)cc2s1)c1ccccc1` gave FAS TE block -8.4, Myeloid diff MLP inactive, MPTP inh 3.8, rCAG binder 71.6*, NR3A LBD binder 1.5, rCAG binder conf 64.7* and DNA CAG counter 28.3*.
`Cc1cc(C)nc(NS(=O)(=O)c2ccc(NC(=O)CSc3nc(-c4ccccc4)c(C#N)c(=O)[nH]3)cc2)n1` gave FAS TE block -2.2, Myeloid diff MLP inactive, MPTP inh -0.6, rCAG binder 45.1*, NR3A LBD binder -1.4, rCAG binder conf 29.9 and DNA CAG counter 7.4*.
`Cc1ccc(NS(=O)(=O)c2ccc(Cl)c(NC(=S)NC(=O)C3CCCCC3)c2)cc1Cl` gave FAS TE block 44.9, Myeloid diff MLP inactive, MPTP inh 26.8, rCAG binder 44.9*, NR3A LBD binder 32.9*, rCAG binder conf 41.2* and DNA CAG counter 17.0*.
Screening CCn1cc(C(=O)NCc2ccc(Cl)cc2)c(=O)c2cc(S(=O)(=O)N3CCOCC3)ccc21 returned FAS TE block 11.8, Myeloid diff MLP inactive, MPTP inh -2.2, rCAG binder 2.6 and NR3A LBD binder -30.9.
